# Shown are actives, neighbours in structure and some others; about 2.9% of the full set was active somewhere.
# Rev-erbA mod: modulates human Rev-erb alpha binding to DNA. Rev-erbα–FITC-DNA binding, fluorescence polarization, 90 min. activity, % at 10 µM. AID 1259318. actives 0.79% (n = 370,000). P20393;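 active means activity above about 14%, limit read from the data; passing the limit was not always enough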;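 further: 0% = DMSO wells with 35 nM protein and 100% = DMSO wells with 750 nM protein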
# Target sequence (P20393 whole entry, looked up): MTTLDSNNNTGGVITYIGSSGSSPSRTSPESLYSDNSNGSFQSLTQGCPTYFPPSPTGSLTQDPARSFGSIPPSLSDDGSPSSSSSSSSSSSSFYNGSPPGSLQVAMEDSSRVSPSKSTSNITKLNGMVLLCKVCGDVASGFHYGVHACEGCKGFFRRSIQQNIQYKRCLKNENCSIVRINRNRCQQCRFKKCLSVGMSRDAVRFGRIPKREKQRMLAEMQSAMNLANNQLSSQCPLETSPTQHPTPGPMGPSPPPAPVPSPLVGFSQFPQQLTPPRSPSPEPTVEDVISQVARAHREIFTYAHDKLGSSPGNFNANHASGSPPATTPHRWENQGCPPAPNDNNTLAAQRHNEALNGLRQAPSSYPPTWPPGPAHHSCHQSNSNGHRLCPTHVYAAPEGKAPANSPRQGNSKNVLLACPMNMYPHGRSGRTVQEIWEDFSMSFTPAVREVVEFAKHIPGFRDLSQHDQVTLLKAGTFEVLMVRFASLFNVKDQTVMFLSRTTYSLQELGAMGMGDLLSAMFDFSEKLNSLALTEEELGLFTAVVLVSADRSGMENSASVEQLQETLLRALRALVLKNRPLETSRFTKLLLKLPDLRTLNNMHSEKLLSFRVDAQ
# PG9 binder: small molecules binding HIV-1 gp120 antibody PG9; TR-FRET gp120-PG9 antibody binding; inhibition, % at 6.7 µM; actives 0.43% (n = 360,000); in the data active means inhibition above about 8.5%
# RAM inhibit: inhibitors of the yeast RAM network. AID 868. S. cerevisiae dse1pr::URA3 reporter, 5-FOA growth OD615, 2 d; analog-sensitive cbk1-as2 kinase mutant strain. actives 1.8% (n = 190,000). inhibition, % at 50 µM;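 active means inhibition above a set limit, 3 SD over mean compound inhibition, cut at about 8.4% in these data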;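 further: 0% = DMSO-only wells with no growth and 100% = 10 µM 1-NA-PP1 full growth; inhibition rescues growth on 5-FOA so higher OD means more RAM inhibition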
# EP2 mod: EP2 receptor (human) modulation; P43116; EP2-expressing cells, cAMP HTRF FRET, PGE2 co-stimulation; induction, % at 25 µM; actives 0.83% (n = 260,000);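 active means compounds whose cAMP rise, as percent of the full-agonist control response, exceeds 60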;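 further: rat C6 glioma line stably carrying human EP2 under a CMV promoter; the protocol text gives 20 µM as final concentration; 100% = response of wells given 1 µM PGE2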
# PGE2 EP2 inh: EP2 receptor (human) inhibition; C6 glioma cells expressing human EP2, cAMP TR-FRET; cells stimulated with saturating PGE2; inhibition, % at 25 µM; actives 0.52% (n = 260,000); AID 1422;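 active means percent inhibition above 40 after rounding to a whole number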;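 further: rat C6 glioma host cells with rolipram phosphodiesterase inhibitor present; the protocol text gives 20 µM as final concentration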
# SKN-1 inh: inhibitors of C. elegans SKN-1; C. elegans VP596 Pgst-4::GFP/RFP ratio, acrylamide-induced, 24 h; AID 624304; inhibition, % at 21.8 µM; actives 0.49% (n = 360,000);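 active means interference check ratio from 0.5 to 1.5 plus GFP to RFP signal ratio inhibition reaching or exceeding a fixed threshold, cut at about 30% in these data, passing the limit was not always enough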
# PG9 binder conf: PG9 antibody binding, confirmed | TR-FRET PG9 antibody binding, biochemical | shares compounds with PG9 binder | actives 90% (n = 1,500) | inhibition, % at 6.7 µM | AID 651571; in the data active means inhibition above about 9%
# PGV04 counter: PGV04 control antibody binding, counter-screen; shares compounds with PG9 binder; TR-FRET PGV04 antibody-gp120 binding, biochemical; inhibition, % at 6.7 µM; actives 95% (n = 1,500); AID 651604; in the data active means inhibition above about 9.5%
# * hit, by the source's call; nt = no result given.
SMILES,Rev-erbA mod,PG9 binder,RAM inhibit,EP2 mod,PGE2 EP2 inh,SKN-1 inh,PG9 binder conf,PGV04 counter
CCN(CC)CCNC(=O)c1cc(-c2ccc(Br)s2)nc2ccccc12,1,15*,nt,nt,nt,22,26*,50*
Cc1ccc(NC(=O)COC(=O)c2cc(Cl)ccc2Cl)c(Br)c1,4,22*,7,18,11,7,31*,40*
Cn1ncc(Cl)c1C(=O)Nc1sc2c(c1C(N)=O)CCC2,10,8.7*,2,-25,12,32,12*,29*
Cc1nn(CCc2nn[nH]n2)c2nc(-c3ccc(Br)cc3)cc(C(F)(F)F)c12,1,19*,3,56,22,7,27*,37*
COC(=O)C1CCN(C(=O)c2c(OC)cccc2OC)CC1,nt,nt,nt,-12,17,nt,nt,nt
CCOc1ccc(/C(C)=N/N2C(=O)C(CC(=O)Nc3ccc(OC)cc3[N+](=O)[O-])SC2=Nc2cccc(C)c2C)cc1 (stereo not drawn),3,1,8,19,12,0,nt,nt
Cc1nc(Sc2ccc([N+](=O)[O-])cn2)nc2c1CCCC2,nt,nt,nt,-9,8,nt,nt,nt
COc1ccc(/C(O)=C2/C(=O)C(=O)N(CCCN(C)C)C2c2ccc(Cl)cc2)cc1OC (stereo not drawn),2,13*,nt,nt,18,4,23*,30*
COc1ccc(-c2nc3c4c(ncn3n2)-c2ccccc2CC42CCCC2)cc1,1,1,6,37,3,0,nt,nt
Cc1cc(C)cc(NC(=O)C2CCN(S(=O)(=O)c3ccc4[nH]c(=O)ccc4c3)CC2)c1,6,13*,nt,nt,nt,-18,16*,30*
NS(=O)(=O)c1ccc(CCNC(=O)CCc2nc3sc4c(c3c(=O)[nH]2)CCCC4)cc1,-1,1,nt,nt,nt,12,nt,nt
O=C(Cn1cnc2ccccc2c1=O)N1CCC(c2ccncc2)CC1,nt,nt,nt,-18,7,nt,nt,nt
CCOC(=O)CNC(=O)CSc1nnc(-c2ccco2)n1CCCOC,nt,nt,nt,-45,6,nt,nt,nt
CCc1c(C)nc2c(Br)cccc2c1SCCC#N,13,9.6*,3,33,16,11,13*,19*
Cn1c(C(=O)OCC(=O)NCc2cccs2)cc2sccc21,7,9.6*,3,-30,10,-3,17*,27*
COc1cc(OC)cc(C(=O)/C=C2\Sc3ccccc3N2C)c1,0,1,4,-35,7,14,nt,nt
COc1ccc(N2CCN(CC(=O)N3CCCCC3)CC2)cc1,nt,nt,nt,19,15,nt,nt,nt
CCNC(=S)N(Cc1cccs1)Cc1cc2cc(OC)ccc2[nH]c1=O,nt,nt,nt,-42,8,nt,nt,nt
CCOc1ccc(Br)cc1C(=O)Nc1ccc(C(=O)NCC(C)C)cc1,6,24*,0,-8,8,-5,24*,31*
CCn1c2cc(C)oc2c2cnn(CC(=O)N(C)CCc3ccccn3)c(=O)c21,nt,nt,nt,-21,nt,nt,nt,nt
CC1CCc2c(sc3nnn(Cc4c(F)cccc4Cl)c(=O)c23)C1 (stereo not drawn),nt,nt,nt,57,19,nt,nt,nt
CCCCOc1ccc(C2C(C(=O)c3ccc(C)o3)=C(O)C(=O)N2CC2CCCO2)cc1 (stereo not drawn),3,26*,2,31,14,-2,25*,30*
O=C(Nc1cccc(NC(=O)c2cc3ccccc3o2)c1)c1ccc(F)cc1,nt,nt,nt,-59,19,nt,nt,nt
Cc1cc(SCC(=O)NC2CCCCC2)nc2ccccc12,9,18*,nt,6,11,5,22*,27*
COc1cccc(C2/C(=C(\O)c3ccc4c(c3)OCCO4)C(=O)C(=O)N2CCCn2ccnc2)c1 (stereo not drawn),-7,12*,nt,nt,nt,5,20*,23*
